# Rows were chosen to be rich in hits. Some 12% of all compounds tested hit in one or more screens of this group.
# L3MBTL1 block – inhibitors of human L3MBTL1; Q9Y468; AlphaScreen L3MBTL1–H3K9me1 peptide binding; Potency, µM (highest dose often 57.1 µM), for inactives: at the highest dose activity, negative = inhibition, most hits filed as inhibitors; 230,000 compounds, 0.66% hits; AID 485360; note: % is set by controls: 0 for no effect and ±100 for the full control effect; nearly all actives have a fitted effect of over 60% in size
#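 AlphaScreen assay: L3MBTL1 (50 nM final) was preincubated 30 min at room temperature with biotinylated H3(1-15)K9me1 peptide (75 nM final), then 30 min with library compounds; streptavidin donor and nickel chelate acceptor beads (10 ug/mL final) added, 30 min dark.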
# Sfp PPTase inh – inhibitors of Bacillus subtilis Sfp phosphopantetheinyl transferase. Biochemical Sfp PPTase activity, qHTS. Potency, µM, without a hit: largest response in the series, negative = inhibition, hits mostly inhibitors. 310,000 compounds, 3.5% hits. AID 1490;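 note: the enzyme is Sfp with the accession as filed and its product quenches rhodamine fluorescence; 0% = enzyme reaction without inhibitor and -100% = no enzyme wells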
#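 Sfp 15 nM + cpd, 15 min RT; start w/ rhodamine-CoA 5 uM, BHQ-2-YbbR 12.5 uM (final); 50 mM Hepes pH 7.6, 10 mM MgCl2, 0.01% NP-40, 0.01% BSA; read 525/598 nm at 0 and 30 min.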
# BAZ2B block – inhibitors of human BAZ2B bromodomain; Q9UIF8; Potency, µM (top dose mostly 114 µM), for inactives: at the top dose activity change, negative = inhibition, most hits filed as inhibitors; AlphaScreen BAZ2B-H3K14Ac peptide displacement; 360,000 compounds, 4.4% hits; note: % is set by controls: 0 for no effect and ±100 for the full control effect; nearly all actives have a fitted effect of over 60% in size
# Target sequence (Q9UIF8 whole entry, looked up): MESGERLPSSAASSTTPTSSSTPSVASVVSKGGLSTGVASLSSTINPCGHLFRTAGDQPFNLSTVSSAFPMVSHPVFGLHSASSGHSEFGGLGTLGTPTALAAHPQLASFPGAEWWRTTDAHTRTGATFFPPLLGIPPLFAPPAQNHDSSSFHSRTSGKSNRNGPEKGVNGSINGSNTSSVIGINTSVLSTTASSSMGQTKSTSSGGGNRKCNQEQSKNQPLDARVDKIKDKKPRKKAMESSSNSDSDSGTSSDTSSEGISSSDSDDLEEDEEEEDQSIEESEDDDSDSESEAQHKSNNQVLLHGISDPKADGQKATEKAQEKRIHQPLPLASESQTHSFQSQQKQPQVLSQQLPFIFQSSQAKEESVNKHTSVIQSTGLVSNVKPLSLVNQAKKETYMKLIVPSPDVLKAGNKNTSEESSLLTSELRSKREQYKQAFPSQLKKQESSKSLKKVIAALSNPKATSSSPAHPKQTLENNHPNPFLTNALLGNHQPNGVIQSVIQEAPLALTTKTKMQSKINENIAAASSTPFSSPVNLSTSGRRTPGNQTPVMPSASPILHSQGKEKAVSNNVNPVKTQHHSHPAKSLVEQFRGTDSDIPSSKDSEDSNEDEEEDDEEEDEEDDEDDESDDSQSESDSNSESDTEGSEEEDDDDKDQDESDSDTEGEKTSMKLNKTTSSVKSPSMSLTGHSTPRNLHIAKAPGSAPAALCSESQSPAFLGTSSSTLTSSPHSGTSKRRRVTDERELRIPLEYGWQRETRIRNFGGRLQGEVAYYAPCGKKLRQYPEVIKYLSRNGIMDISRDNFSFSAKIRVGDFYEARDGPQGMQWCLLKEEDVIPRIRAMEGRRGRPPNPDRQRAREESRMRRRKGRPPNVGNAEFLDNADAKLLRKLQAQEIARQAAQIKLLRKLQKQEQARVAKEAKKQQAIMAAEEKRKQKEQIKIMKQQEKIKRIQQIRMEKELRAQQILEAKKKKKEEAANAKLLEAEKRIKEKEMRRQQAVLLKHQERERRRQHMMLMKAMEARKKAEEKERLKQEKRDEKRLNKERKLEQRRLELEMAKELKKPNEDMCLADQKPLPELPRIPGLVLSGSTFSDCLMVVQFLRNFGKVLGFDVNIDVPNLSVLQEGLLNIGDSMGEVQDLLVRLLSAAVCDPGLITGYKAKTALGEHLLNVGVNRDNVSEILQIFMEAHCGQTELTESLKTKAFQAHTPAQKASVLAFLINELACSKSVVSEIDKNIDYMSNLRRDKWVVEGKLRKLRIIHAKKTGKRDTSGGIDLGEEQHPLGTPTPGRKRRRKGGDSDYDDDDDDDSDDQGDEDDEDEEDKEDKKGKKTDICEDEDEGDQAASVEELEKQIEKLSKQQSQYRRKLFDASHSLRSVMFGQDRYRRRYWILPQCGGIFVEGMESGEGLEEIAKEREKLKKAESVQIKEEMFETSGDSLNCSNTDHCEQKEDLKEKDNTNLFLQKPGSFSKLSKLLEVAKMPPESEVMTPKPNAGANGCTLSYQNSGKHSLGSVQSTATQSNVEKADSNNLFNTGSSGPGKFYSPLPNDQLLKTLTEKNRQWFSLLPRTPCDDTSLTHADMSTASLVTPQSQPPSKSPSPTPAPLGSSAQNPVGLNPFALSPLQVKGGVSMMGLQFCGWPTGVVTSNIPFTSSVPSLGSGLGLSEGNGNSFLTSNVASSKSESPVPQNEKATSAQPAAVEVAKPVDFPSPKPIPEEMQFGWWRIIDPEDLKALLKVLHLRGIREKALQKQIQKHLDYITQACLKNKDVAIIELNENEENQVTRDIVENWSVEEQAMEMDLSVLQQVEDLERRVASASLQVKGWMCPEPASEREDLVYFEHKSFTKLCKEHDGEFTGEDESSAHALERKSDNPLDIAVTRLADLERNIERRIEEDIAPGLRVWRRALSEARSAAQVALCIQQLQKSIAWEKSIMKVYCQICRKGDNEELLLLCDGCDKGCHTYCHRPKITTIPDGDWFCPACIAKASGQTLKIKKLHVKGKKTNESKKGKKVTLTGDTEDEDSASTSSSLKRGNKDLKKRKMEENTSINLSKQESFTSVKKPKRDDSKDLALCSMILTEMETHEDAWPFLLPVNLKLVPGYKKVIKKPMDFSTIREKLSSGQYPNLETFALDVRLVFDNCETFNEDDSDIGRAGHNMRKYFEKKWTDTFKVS
#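 In this displacement format the biotinylated H3(5-23) peptide acetylated at Lys14 serves as ligand at 50 nM, with BAZ2B at 50 nM in PBS pH 7.4 containing 0.01% Tween-20. Donor and acceptor beads are 10 ug/mL final.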
# JMJD2A Tudor inh – inhibitors of human JMJD2A Tudor domain; O75164; AlphaScreen JMJD2A-Tudor / H3K4me3 peptide binding; Potency, µM (highest dose often 114 µM), for the others: top-dose activity change, negative = inhibition, usual class: inhibitors; 390,000 compounds, 4.4% hits; AID 504339; note: % is set by controls: 0 for no effect and ±100 for the full control effect; nearly all actives have a fitted effect of over 50% in size
# HP1b chromo inh – HP1-beta chromodomain-methylated histone interaction inhibition. AlphaScreen HP1-beta / biotin-H3K9me3 peptide binding. 390,000 compounds, 0.56% hits. Potency, µM (titrated, usually from 114 µM), without a hit: at the top dose activity change, negative = inhibition, actives largely listed as inhibitors. P83916; note: nearly all actives have a fitted effect of over 70% in size
#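 HP1-beta protein (50 nM final) preincubated 30 min at room temperature with biotinylated H3(1-18)K9me3 peptide (50 nM) in PBS pH 7.4, 0.01% Tween-20, then compound added for 30 min. AlphaScreen streptavidin donor/nickel chelate acceptor beads (10 ug/mL final), 30 min dark, luminescence read.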
# G9a inh – blocks human histone lysine methyltransferase G9a; 350,000 compounds, 8.8% hits; Q96KQ7; Potency, µM (doses to about 102 µM), for the others: top-dose activity, negative = inhibition, hits mostly inhibitors; G9a H3K9 monomethylation, AlphaScreen, 2 h; AID 504332; note: % is set by controls: 0 for no effect and ±100 for the full control effect; nearly all actives have a fitted effect of over 75% in size
#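 G9a (20 nM) preincubated 15 min RT with compounds, then 500 nM biotinylated H3K9 peptide and 20 uM SAM added; 2 h RT reaction. Monomethyl-H3K9 product detected by AlphaScreen with anti-H3K9me1 antibody, streptavidin donor and anti-rabbit IgG acceptor beads.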
# * = called active by the depositor; ? = inconclusive; · = no result shown; ! = not confirmed by another sample; [ ] = another dose, or the depositor's remark. Calls come from the whole dose curve; as a rule, active = well fitted curve in the direction sought with a large enough effect; inconclusive = small, poorly fitted or top-dose-only effect, or another doubt; inactive = no such curve, though single readings can be large; an effect the other way counts as inactive or inconclusive. Potency is the fitted concentration of half-maximal effect.
SMILES,L3MBTL1 block,Sfp PPTase inh,BAZ2B block,JMJD2A Tudor inh,HP1b chromo inh,G9a inh
O=C(O)Cn1c(-c2cscn2)nc2ccccc21,-3.1%,-14.2%,?,15.8µM*,-4.8%,44.7µM*
COc1ccccc1CNC(=O)CCCn1c(=O)c2ccccc2n(Cc2ccccc2C#N)c1=O,·,·,1.6%,-14.0%,26.1%,8.9%[59 µM]
C=CCNC(=O)/C(=C/c1cccc([N+](=O)[O-])c1)NC(=O)c1ccccc1,7.7%,20.5%,-0.2%,-4.9%,18.0%,-1.7%
CCOc1ccc(-c2cc(C(=O)N3CCN(c4ccc(C)cc4)C(C)C3)c3ccccc3n2)cc1 (stereo unspecified),·,·,?,?,2.6%,-35.4%[59 µM]
CC(C)(C)c1ccc(NC(=O)Nc2ccc(F)cc2)cc1,6.4%,14.5%,1.8%,35.5µM*,-9.6%,-8.0%
Cc1ccc(-n2nnc(-c3nsc(NC(=O)c4ccccc4C)n3)c2C)cc1Cl,·,·,3.6%,-1.3%,53.6%,-3.6%[59 µM]
O=C(CSc1ncccn1)NCCC1=CCCCC1,23.1%,·,5.2%,-6.1%,22.8%,-12.1%
C=CCNc1nnc(SC2CC(=O)N(c3ccc(OC)cc3)C2=O)s1 (stereo unspecified),·,?,-6.6%,44.7µM*,-34.4%,8.91µM*
COCCn1nnnc1C(c1ccc(OC)cc1OC)N1CCN(c2ccccc2)CC1 (stereo unspecified),·,-12.4%,?,?,3.1%,?
Cc1ccc(-c2n[nH]c(=O)c3ccccc23)cc1S(=O)(=O)NCC1CCCO1 (stereo unspecified),·,11.8%,-13.9%,0.7%,14.6%,12.8%
C=CCOc1ccc(/C=C2\SC(=S)N(C(C(=O)O)c3ccccc3)C2=O)cc1 (stereo unspecified),-5.5%,-9.1%,?,?,-20.8%,?
COc1ccc(-n2c(CNC(=O)COc3ccccc3)n[nH]c2=S)cc1,·,5.8%,-17.9%,11.2µM*,37.1%,?
COc1ccc(/C=C/C(=O)Nc2nc3n(n2)C(c2ccccc2)C=C(c2ccccc2)N3)cc1 (stereo unspecified),·,·,-19.0%,-32.5%,27.2%,-9.4%[59 µM]
COc1ccccc1C(=O)CSc1n[nH]c(N)n1,6.2%,89.1µM*,-5.6%,-26.9%,43.1%,?
COc1ccc(OC)c(NC(=O)CN(C)S(=O)(=O)c2ccc3[nH]c4c(c3c2)CCCC4)c1,·,·,?,?,?,12.6µM*
CC(=O)Nc1cccc(NC(=O)c2ccc3[nH]c(C)c(C)c3c2)c1,·,20.5%,-25.2%,-31.9%[57.1 µM],?,-4.5%
CCN(CC)c1ccc(NC(=O)CN2C(=O)c3cccnc3Oc3ccccc32)c(C)c1,·,·,?,?,-19.6%,8.91µM*
COc1ccc2c(c1)S/C(=C\C(=O)c1ccncc1)N2C,-6.3%,8.91µM*,·,0.6%,41.2%,?
O=C(COC(=O)c1ccccc1NCCO)NCc1cccs1,0.7%,·,-0.9%,?,-15.6%,44.7µM*
C=CCOc1ccccc1OC[C@H](O)CNC(C)C,·,2.5%,·,·,·,20.5%[21.5 µM]
N#CC1=C(NC=NCc2ccccc2)Oc2ccc3ccccc3c2C1c1ccccc1 (stereo unspecified),·,·,·,-30.1%,·,·
Cc1c(-c2ccccc2)n(-c2ccccc2O)c2nc3c(c(=O)n(C)c(=O)n3C)n12,·,·,-11.4%,-17.2%,18.0%,-3.1%[59 µM]
CN(C)CCN(C(=O)c1ccc(N2C(=O)CCC2=O)cc1)c1nc2cc3c(cc2s1)OCO3,·,1.2%,·,-15.5%,17.7%,39.8µM*
O=C(NCc1cc(Br)cc(Br)c1OC(=O)c1ccccc1[N+](=O)[O-])c1ccccc1,-12.2%,16.6%,-24.1%,-31.1%,-3.2%,39.8µM*
C=CCOc1cccc(C(=O)Nc2ncn[nH]2)c1,-3.8%,1.3%,56.2µM*,-11.6%,28.8%,?
SMILES,L3MBTL1 block,Sfp PPTase inh,BAZ2B block,JMJD2A Tudor inh,HP1b chromo inh,G9a inh
Cc1cc(F)ccc1S(=O)(=O)Nc1cc2c(C(=O)O)c(C)oc2c2ccccc12,·,·,-18.2%,?,-10.5%,-40.0%[59 µM]
CC(=O)n1c2ccccc2c2nc(NC(C)C)sc21,-8.0%,?,50.1µM*,50.1µM*,?,?
Cc1cccc(NC(=O)CNC(=O)c2ccc3nc[nH]c3c2)c1C,?,·,50.1µM*,-27.0%,-6.4%,?
C/C(=N\Nc1nnc2c3ccccc3n(C)c2n1)c1ccc(C)o1,-4.2%,-3.1%,-15.1%,?,7.9%,10.9%[59 µM]
Cc1ccccc1NS(=O)(=O)c1ccc2[nH]cc(C(=O)N(C)Cc3ccco3)c(=O)c2c1,?,-96.6%,56.2µM*,?,-28.7%,·
CC1CN(C(=O)N2CCC(C(=O)NC3CCCCCC3)CC2)c2cc(Cl)ccc2O1 (stereo unspecified),·,·,-35.6%,-33.6%,?,?
O=C(NCc1cccnc1)c1ccc(NC(=O)c2ccc(Br)cc2)cc1,·,-18.3%,-12.9%,-32.6%,35.3%,44.7µM*
Cc1ccc(C=C2C(=O)c3ccccc3C2=O)o1,?,-10.3%,39.8µM*,?,?,25.1µM*
O=C(CC1=NC2(CCCC2)Cc2ccccc21)N1CCOCC1,3.5%,-18.1%,50.1µM*,?,-2.2%,?
Cc1cc(C(=O)Nc2cccc(/C=C/C(=O)O)c2)c(C)o1,-2.8%,-1.9%,-37.7%,-19.6%,8.2%,?
C[C@@H]1O[C@@H](Oc2c(-c3cc(O)c(O)c(O)c3)oc3cc(O)cc(O)c3c2=O)[C@H](O)[C@H](O)[C@H]1O,?,31.6µM*!,50.1µM*,31.6µM*,?,44.7µM*
CCCCOC1(c2ccccc2)NC(=S)NN=C1c1ccccc1 (stereo unspecified),·,6.2%,-37.2%,·,·,44.7µM*
O=C(c1ccccc1)N1N=C(c2ccco2)CC1c1cccs1 (stereo unspecified),-11.1%,-17.0%,?,35.5µM*,?,·
CCCNC(=O)N1N=C(c2ccc(N)cc2)c2cc3c(cc2[C@H]1C)OCO3,·,-9.2%,·,·,·,·
CCOc1ccccc1Nc1nnc(SCC(=O)Nc2cccc(S(=O)(=O)NC3=NCCCCC3)c2)s1,-8.0%,?,-8.8%,-7.5%,22.0%,39.8µM*
Cc1ccc(-c2nnn3c2nc(NCCc2ccccc2)c2ccccc23)cc1,·,·,-12.5%,-3.3%,48.2%,10.2%[59 µM]
CN1C(=O)CC(=O)N(C)c2cc(S(=O)(=O)N(C)Cc3ccccc3)ccc21,·,89.1µM*,-5.1%,-27.6%,?,?

# From PubChem BioAssay
